# Values without a mark were called inactive. Calls of active or inactive are those of the source.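 How the source made its calls: active means IC50 below 10 µM at human M5 in a calcium flux test, acting as a negative modulator; inactive means the rest.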
# Molecular target: Muscarinic acetylcholine receptor M5 (Homo sapiens) (UniProt P08912)
# Assay: inhibition of ACh-evoked M5 calcium signal – cell-based, single concentration, human M5 (AID 743025)
# Conditions: CHO-K1 hM5, ACh EC80 calcium flux, Fluo-4; at 10 µM; hits give low values
# Chain of Muscarinic acetylcholine receptor M5 (Homo sapiens) (P08912 whole entry, looked up): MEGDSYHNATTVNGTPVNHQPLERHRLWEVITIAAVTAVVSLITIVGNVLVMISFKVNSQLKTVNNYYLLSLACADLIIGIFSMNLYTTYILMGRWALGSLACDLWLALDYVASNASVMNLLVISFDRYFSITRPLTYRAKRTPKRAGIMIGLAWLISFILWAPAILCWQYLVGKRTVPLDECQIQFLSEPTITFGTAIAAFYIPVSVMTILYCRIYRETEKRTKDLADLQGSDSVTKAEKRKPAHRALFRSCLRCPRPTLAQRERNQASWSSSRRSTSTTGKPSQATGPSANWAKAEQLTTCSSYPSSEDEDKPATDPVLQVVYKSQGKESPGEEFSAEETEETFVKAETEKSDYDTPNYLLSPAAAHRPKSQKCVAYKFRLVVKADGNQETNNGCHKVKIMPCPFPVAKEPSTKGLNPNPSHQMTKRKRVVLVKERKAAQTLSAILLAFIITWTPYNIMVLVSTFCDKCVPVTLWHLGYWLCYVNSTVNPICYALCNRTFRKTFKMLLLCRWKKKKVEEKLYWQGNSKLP
row,SMILES,activity remaining
1,CC(C)Oc1ccc(C(=O)N2CCN3C(=O)c4ccccc4C23c2ccc(Cl)cc2)cc1 (configuration not stated),-1.43% (active)
2,O=C(c1cc(F)cc(F)c1)N1CCN2C(=O)c3ccccc3C12c1ccccc1 (configuration not stated),4.21% (active)
3,COc1ccc(C23c4ccccc4C(=O)N2CCN3C(=O)c2ccccc2)cc1 (configuration not stated),73%
4,Cc1ccc(C23c4ccccc4C(=O)N2CCN3C(=O)c2cc(F)cc(F)c2)cc1 (configuration not stated),2.43% (active)
5,C[C@H]1CN(Cc2ccccc2)[C@]2(c3ccc(Cl)cc3)c3ccccc3C(=O)N12,73.1%
6,O=C(c1ccccc1)N1CCCC1c1ccccc1 (configuration not stated),88.8%
7,COc1cc(C(=O)N2CCN3C(=O)c4ccccc4C23c2ccc(Cl)cc2)cc(OC)c1OC (configuration not stated),63.4%
8,O=C(c1cccc(C(F)(F)F)c1)N1CCN2C(=O)c3ccccc3C12c1ccccc1 (configuration not stated),6.77% (active)
9,O=C(Nc1ccc(F)cc1F)N1CCN2C(=O)c3ccccc3C12c1ccc(Cl)cc1 (configuration not stated),77.2%
10,CN(C(=O)c1ccccc1)C(c1ccccc1)c1ccccc1,84.3%
11,O=C(Nc1ccc(Cl)cc1)N1CCCN2C(=O)c3ccccc3C12c1ccccc1 (configuration not stated),84.5%
12,O=C(c1ccc(-c2ccccc2)cc1)N1CCN2C(=O)c3ccccc3C12c1ccccc1 (configuration not stated),62.7%
13,Cc1ccc(C23c4ccccc4C(=O)N2CCN3C(=O)c2ccccc2)cc1 (configuration not stated),53.2% (active)
14,O=C(Nc1cccc(C(F)(F)F)c1)N1CCN2C(=O)c3ccccc3C12c1ccccc1 (configuration not stated),76.4%
15,O=C(c1cccc(C(F)(F)F)c1)N1CCN2C(=O)c3ncccc3C12c1ccccc1 (configuration not stated),76.6%
16,Cc1ccc(C(=O)N2CCN3C(=O)c4ccccc4C23c2ccc(F)cc2)cc1 (configuration not stated),67.9%
17,O=C1c2ccccc2C2(c3ccccc3)N(Cc3ccc(F)cc3)CCN12 (configuration not stated),80.8%
18,O=C1c2ccccc2C2(c3ccccc3)N1CCN2C(=O)C1CCCC1 (configuration not stated),97.8%
19,O=C(c1ccc(SC(F)(F)F)cc1)N1CCN2C(=O)c3ncccc3C12c1ccccc1 (configuration not stated),62.1%

row,SMILES,activity remaining
1,O=C(Nc1ccc(F)cc1)N1CCN2C(=O)c3ccccc3C12c1ccccc1 (configuration not stated),84.3%
2,COc1ccc(C23NCCN2C(=O)c2ccccc23)cc1 (configuration not stated),72.7%
3,O=C(c1ccc(F)cc1F)N1CCN2C(=O)c3ccccc3C12c1ccccc1 (configuration not stated),69%
4,CSc1cccc(NC(=S)N2CCN3C(=O)c4ccccc4C32c2ccccc2)c1 (configuration not stated),77.7%
5,CSc1ccc(C23c4ccccc4C(=O)N2CCN3C(=O)c2ccc(F)c(F)c2)cc1 (configuration not stated),14.6% (active)
6,O=C(c1cccc(C(F)(F)F)c1)N1CCCN2C(=O)c3ccccc3C12c1ccc(Cl)cc1 (configuration not stated),78.6%
7,COc1ccc(C23c4ccccc4C(=O)N2CCN3C(=O)c2cccc(F)c2)cc1 (configuration not stated),57.4% (active)
8,Cc1ccc(C23c4ccccc4C(=O)N2CCN3C(=O)c2cccc(C(F)(F)F)c2)cc1 (configuration not stated),28.8% (active)
9,Cc1ccc(C23c4ccccc4C(=O)N2CCN3C(=O)c2ccc(C(F)(F)F)cc2)cc1 (configuration not stated),28.6% (active)
10,O=C(c1ccccc1)N1CCN2C(=O)c3ncccc3C12c1ccccc1 (configuration not stated),78.7%
11,COc1ccc(C23c4ccccc4C(=O)N2CCN3C(=O)c2ccccn2)cc1 (configuration not stated),66.1%
12,COc1cccc(C(=O)N2CCN3C(=O)c4ccccc4C23c2ccc(Cl)cc2)c1 (configuration not stated),17.5% (active)
13,O=C(c1ccc(F)cc1)N1CCCC1c1ccccc1 (configuration not stated),87%
14,O=C(c1ccncc1)N1CCN2C(=O)c3ccccc3C12c1ccccc1 (configuration not stated),98.6%
15,Cc1ccccc1C(=O)N1CCN2C(=O)c3ccccc3C12c1ccccc1 (configuration not stated),50.5% (active)
16,O=C(c1ccc(F)cc1Cl)N1CCN2C(=O)c3ccccc3C12c1ccccc1 (configuration not stated),64.1%
17,CCOc1ccc(C(=O)N2CCN3C(=O)c4ccccc4C23c2ccccc2)cc1 (configuration not stated),61.1%
18,O=C(c1ccc(F)cc1)N1CCN2C(=O)c3ncccc3C12c1ccccc1 (configuration not stated),65.2%
